sPLA2-III inh: Blocks human group III sPLA2 activity | Q9NZ20 | QFRET BODIPY PC-A2 liposome hydrolysis, fluorescence | inhibition, % at 12.2 µM | 370,000 compounds, 0.56% hits;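 active = inhibition above mean plus 3 SD of compounds lying within the high and low control bounds, cut at about 19% in these data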;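 note: 0% = median of test compound wells and 100% = no enzyme DMSO wells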
Rin1-Abl PPI inh: human Rin1-Abl interaction inhibition | 360,000 compounds, 0.4% hits | inhibition, % at 7.35 µM | P00519+Q13671 | TR-FRET Rin1/Abl binding, biochemical; in the data active = inhibition above about 5%, passing the limit was not always enough
AI-2 QS mod: Vibrio harveyi AI-2 quorum sensing modulation | 300,000 compounds, 0.4% hits | Vibrio harveyi JMH597 AI-2 luminescence/OD600 ratio, 9 h; active compounds read low; strain lacks LuxN and CqsS sensors; 0 = neutral-control median | AID 2094 | activity change, % at 7.5 µM; in the data active = activity change below about -75%, passing the limit was not always enough; inconclusive = no clear call, values can overlap the other calls;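 note: luminescence divided by OD600 gain over 9 h not by final OD600 alone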
ARNT TACC3 PPI: disrupts binding between human ARNT and TACC3 | 390,000 compounds, 0.66% hits | AlphaScreen His-ARNT PAS-B/GST-TACC3 binding, luminescence; TACC3 fragment carries E629A point mutation | inhibition, % at 9.99 µM | Q9Y6A5 | AID 623870;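 active = mean inhibition of replicates at least 50% and at least half of replicates each reaching 50%; inconclusive = half or more replicates reach 50% but mean below 50%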;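 note: 0% = complete ARNT plus TACC3 wells and 100% = ARNT alone without TACC3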
ARNT Alpha ctr-1: counter-screen for ARNT/TACC3 inhibitors: AlphaScreen artifacts. AC50, µM (doses to about 68 µM), inactives show top-dose activity change, negative = signal decrease. His-ARNT PASB-GST AlphaScreen artifact counter-screen, luminescence. shares compounds with ARNT TACC3 PPI. 1,200 compounds, 50% hits. AID 651705;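 active = every separate test run was called active for a drop in luminescence, with AC50 within twice the top valid dose, actives reach about 71 µM in these data; inconclusive = the separate test runs disagree in their calls; inactive = all runs inactive, including signal change in the wrong direction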
ARNT Alpha ctr-2: AlphaScreen artifact flagged for ARNT-TACC3 inhibitors | shares compounds with ARNT TACC3 PPI | Dual-tagged His-ARNT PASB-GST AlphaScreen artifact counter-screen | AC50, µM | 45 compounds, 70% hits | AID 720564;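 active = luminescence drop, with half-maximal potency fitted within twice the sample's top valid dose, cut at about 70 µM in these data; inactive = the rest, including signal moving the wrong way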
* = called active by the depositor; ? = inconclusive; · = not tested or not shown; + = active, no number; [ ] = remark or other dose. Rows were chosen to be rich in hits. Some 1.5% of all compounds tested hit in one or more screens of this group.

SMILES | sPLA2-III inh | Rin1-Abl PPI inh | AI-2 QS mod | ARNT TACC3 PPI | ARNT Alpha ctr-1 | others
C[C@@H]1CCCCO[C@@H](CN(C)CC2CCCCC2)[C@@H](C)CN([C@@H](C)CO)C(=O)c2cc(NC(=O)CCC(F)(F)F)ccc2O1 | · | · | · | -6 | ·
CNc1nc(-c2ccccn2)nnc1-c1ccccc1 | 2 | -12 | 12 | 64* | 3µM*
Oc1cccc(CN2CCOCC2)c1O | -6 | 13* | · | 15* | -1%
O=C(C[C@@H]1CC[C@@H]2[C@H](COC[C@H](O)CN2S(=O)(=O)c2ccc(F)cc2)O1)N1CCc2ccccc2C1 | · | · | · | 1 | ·
O=S(=O)(N[C@@H]1CC[C@@H](CCn2cc(-c3ccccc3F)nn2)O[C@@H]1CO)c1ccc(Cl)cc1 | · | · | · | 8 | ·
O=C(C[C@@H]1CC[C@@H](NC(=O)Nc2ccccc2F)[C@H](CO)O1)NCc1ccccc1 | · | · | · | -9 | ·
O=C(C[C@H]1C[C@H]2c3cc(NC(=O)NC4CCCCC4)ccc3O[C@H]2[C@H](CO)O1)NCc1ccccc1 | · | · | · | + | 1%[38 µM]
c1ccc(-c2nnc(Nc3nc(-c4ccccn4)nnc3-c3ccccc3)s2)cc1 | · | · | · | · | 4.1µM*
COc1ccc(NC(=O)N[C@H]2CC[C@@H](CCn3cc(-c4ccccn4)nn3)O[C@H]2CO)cc1 | · | · | · | 65* | 40µM*
CCCCNC(=O)c1cc(-c2ccccc2)on1 | · | · | · | · | 5%[38 µM]
O=C(C[C@@H]1CC[C@@H]2[C@H](COC[C@H](O)CN2C(=O)c2ccc(F)cc2)O1)Nc1nccs1 | · | · | · | -20 | ·
CC(=O)Nc1ccc(NC(=O)CCc2ccc(C)o2)cc1 | -2 | 3 | 13 | -5 | ·
CN(C)c1ncnc2c1ncn2[C@H]1CN(Cc2ccccc2)C[C@@H](CO)O1 | 6 | 1 | · | · | ·
O=C(NCCCO)c1cc(-c2ccccc2)on1 | · | · | · | · | -2%[38 µM]
C[C@@H]1CN([C@@H](C)CO)C(=O)c2cc(NC(=O)Nc3ccc(F)cc3)ccc2O[C@H]1CN(C)Cc1ccc(C(F)(F)F)cc1 | · | · | · | -2 | ·
COc1ccc(-c2cnc3c(c2)C(=O)N([C@H](C)CO)C[C@H](C)[C@H](CN(C)Cc2cccnc2)O3)cc1 | · | · | · | 104* | 4%[42 µM]
c1ccc(Nc2nc(-c3ccccn3)cs2)cc1 | 3 | -2 | 37 | 66* | 49µM*
O=C(NCC1CCCCC1)c1cc(-c2ccccc2)on1 | · | · | · | · | 4%[38 µM]
Clc1nssc1=Nc1nncs1 | 5 | 4 | · | 36* | -15%
CCOc1ccccc1Nc1nc(N)nc(CN(C)C2CCCCC2)n1 | 1 | -2 | · | 63* | -16%
COCC(=O)Nc1ccc2c(c1)OC[C@H](C)N(Cc1cccnc1)C[C@H](C)[C@H](OC)CN(C)C2=O | · | · | · | 0 | ·
CN1CCN(/N=C/c2nc(-c3ccccc3Cl)n3ccccc23)CC1 | -2 | -4 | -13 | 35* | -22%
Cc1no[n+]([O-])c1COc1ccc(/C=C2\NC(=S)NC2=O)cc1 | 0 | -5 | -15 | 6 | ·
Oc1c(C(c2ccccn2)N2CCC(Cc3ccccc3)CC2)cc(Cl)c2cccnc12 (stereo not drawn) | 8 | · | ? | · | ·
Cc1ccc(CNC(=O)/C=C/c2c(Cl)cccc2Cl)cc1 | 2 | 0 | 25 | -5 | ·
SMILES | sPLA2-III inh | Rin1-Abl PPI inh | AI-2 QS mod | ARNT TACC3 PPI | ARNT Alpha ctr-1 | others
Nc1ccc2nn(-c3ccc(F)cc3)nc2c1 | 1 | -1 | 18 | 17* | -25%
COc1cccc(/C=N/n2c(-c3n[nH]c4c3CCC4)n[nH]c2=S)c1O | 12 | 1 | 25 | 34* | -12%
Clc1cccc(CNc2nc(-c3ccccn3)nnc2-c2ccccc2)c1 | 4 | · | · | · | 2.2µM*
COc1ccc(OC)c2nc3c(C(=O)NCCN(C)C)cccc3nc12 | 3 | -14 | · | 20* | -5%
O=C(NC1Cc2ccccc2C1)[C@@H]1[C@@H](CO)[C@@H]2Cn3c(cccc3=O)[C@@H]2N1C(=O)c1ccccn1 | · | · | · | 1 | ·
O=C(C[C@H]1C=C[C@@H](NC(=O)C2CC2)[C@@H](CO)O1)Nc1nccs1 | · | · | · | 34* | -3%[38 µM]
COc1cccc(CC(=O)Nc2cc(S(=O)(=O)N3CCCCC3)ccc2C)c1 | 4 | -1 | · | 6 | ·
N#C[C@H]1[C@H](c2ccc(C3=CCCCC3)cc2)[C@@H](CO)N1C(=O)NC1CCCCC1 | · | · | · | 21 | ·
O=C(O)C1CCCCC1C(=O)NCCCn1ccnc1 (stereo not drawn) | · | -3 | 25 | 67* | -6%
O=S(=O)(c1cccs1)N1CCCCN2[C@H](CO)[C@H](c3ccc(Br)cc3)[C@@H]2C1 | · | · | · | 0 | ·
CCC(=O)N[C@H]1CC[C@H](CCNC(=O)Nc2ccc(F)cc2)O[C@H]1CO | · | · | · | -1 | ·
CCCN(C)C[C@@H]1Oc2ncc(C#CCC(C)C)cc2C(=O)N([C@@H](C)CO)C[C@H]1C | · | · | · | 37* | -20%[42 µM]
COC(=O)C1(NC(=O)CNC(=O)OCc2ccccc2)CCCC1 | 9 | 0 | · | + | -1%
CC(=O)N1CCc2[nH]c3ccc(C)cc3c2C1 | -5 | 0 | · | 36* | -1%
O=C(C[C@@H]1C[C@H]2c3cc(NC(=O)Nc4ccc(F)cc4)ccc3O[C@H]2[C@@H](CO)O1)NC1CCCCC1 | · | · | · | 17 | ·
C[C@H](CO)N1C[C@H](C)[C@H](CN(C)S(=O)(=O)c2ccccc2)Oc2c(NC(=O)Nc3ccc(F)cc3)cccc2C1=O | · | · | · | -9 | ·
C[C@H]1CN([C@@H](C)CO)C(=O)c2cc(C#Cc3ccccn3)cnc2O[C@@H]1CN(C)Cc1ccccc1 | -8 | -2 | · | + | -7%[42 µM]
COc1cc(Cc2nccc3cc(OC)c(OC)cc23)c(S(=O)(=O)O)cc1OC | -5 | -2 | 4 | + | -4%
COc1ccc(S(=O)(=O)Nc2ccc3c(c2)OCCO3)cc1Cl | -12 | 0 | 24 | -5 | ·
Cc1cccc(NC(=O)C2CC(=O)OC23CCCCC3)c1 (stereo not drawn) | -9 | -3 | 16 | -2 | ·
CO[C@H]1CN(C)C(=O)c2cc(NC(=O)NC3CCCCC3)ccc2OC[C@H](C)N(CC2CC2)C[C@@H]1C | · | · | · | 57* | -3%[42 µM]
CC(C)(C)c1ccc(OCC(=O)N2CCN(c3ccccn3)CC2)cc1 | 5 | 5 | · | · | ·
COCC(=O)Nc1ccc2c(c1)OC[C@@H](C)N(C(=O)NC(C)C)C[C@@H](C)[C@H](OC)CN(C)C2=O | · | · | · | -6 | ·
CC(C)Nc1nc(NC(C)C)nc(C(=O)OCCO)n1 | 1 | 2 | -16 | 57* | -13%
O=C(N/N=C\c1ccc(F)cc1)c1ccc(F)cc1 | 3 | -1 | 6 | 1 | ·
